Results reported in the supplement of paper PMC4466236.
In all, about 33,000 sequences were measured (“E-score (dimensionless, -0.5 to 0.5)”: median about -0.058, highest 2% from about 0.35 on). For the sample, the highest values were picked, then their nearest neighbours and some sequences at random.

tested on: MvaT; assay: PBM 8-mer E-score (mean of HK and ME arrays) (E-score (dimensionless, -0.5 to 0.5)); higher = stronger relative binding preference
Method in brief: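 Full-length P. aeruginosa MvaT carrying an N-terminal glutathione S-transferase tag was tested by protein binding microarray following a previously described protocol. Two universal double-stranded 60-mer arrays, ME and HK, were used, each with a constant 25-mer primer region and a variable 35-mer region covering all 8-mers. The rank-based E-score is the mean of the two arrays, parsed with a custom script. Its range runs from -0.5 to 0.5 for each 8-mer.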

Row | Sequence | PBM 8-mer E-score
1 | ATAATAAA | 0.451
2 | GAAAACAC | 0.0574
3 | GGTTATAC | 0.0501
4 | ATTTAAAA | 0.377
5 | CTGGGATA | -0.0515
6 | CTATTGTC | 0.12
7 | ATCTGCTA | 0.109
8 | GATTAACC | 0.0145
9 | CTATTTGC | 0.148
10 | GAGATTTA | 0.0378
11 | AGGCTGAT | -0.0817
12 | CCTCAAAC | -0.125
13 | CTTAATAA | 0.385
14 | CTACGATC | 0.0594
15 | GCAAGTTA | 0.34
16 | GTCAATTA | 0.164
17 | AGAATAAT | 0.411
18 | AATTTTTA | 0.34
19 | AACAAATG | 0.172
20 | CAAAATAA | 0.343
21 | GCAATAAA | 0.214
22 | CATTATAC | 0.295

Row | Sequence | PBM 8-mer E-score
23 | AGCAAGAG | -0.0917
24 | AATTTAAG | 0.271
25 | CTTCCCCC | -0.176
26 | GGTCCTCA | -0.193
27 | AAAGGTCA | -0.0376
28 | ATACATAC | 0.319
29 | AATGATTC | 0.144
30 | AATTAATC | 0.366
31 | ATTTAAGG | 0.101
32 | ACTAAATA | 0.31
33 | GTTGTACA | 0.115
34 | AAACATAC | 0.284
35 | ACCTTATA | 0.266
36 | CTAAAATC | 0.148
37 | AGTTATTA | 0.414
38 | AACCGCAA | 0.00741
39 | ACTACTGG | 0.0326
40 | GTAATTGA | 0.264
41 | GTTTCGCA | -0.0431
42 | CTAATAAG | 0.213
43 | GAAAATAA | 0.349
44 | ATAATGCG | 0.271

Row | Sequence | PBM 8-mer E-score
45 | AGTTTAAC | 0.244
46 | ATAGCAGC | 0.0386
47 | CTATAAAC | 0.223
48 | CATTATAG | 0.277
49 | AGAAATAG | 0.216
50 | AAAGTATC | 0.211
51 | GAAACGGA | -0.164
52 | ATAGAGAG | 0.188
53 | ATTAAACC | 0.249
54 | CTAATAAC | 0.326
55 | ACTTAATC | 0.187
56 | CCATATAC | 0.153
57 | ACAATATC | 0.258
58 | AATTACAA | 0.367
59 | ATTATAAC | 0.415
60 | ATAAATAG | 0.358
61 | AATTTCCC | 0.207
62 | GATTTAAC | 0.245
63 | AGACTTCC | -0.21
64 | AAGATCGC | -0.0523
65 | AAATTTGT | 0.264
66 | TCATATGA | 0.204

Row | Sequence | PBM 8-mer E-score
67 | ATTGAAAG | 0.195
68 | AATAGTTA | 0.387
69 | GCAGTATA | 0.287
70 | ATAAATAT | 0.44
71 | ATAATGAT | 0.275
72 | AGTCACAT | -0.0559
73 | AAATCTAC | -0.0273
74 | AGACTAAC | 0.00982
75 | GAACTTTA | 0.346
76 | GCTCGAGA | -0.152
77 | ACCCTTTC | -0.289
78 | ATCAGGCG | -0.0225
79 | GTACATGA | 0.066
80 | AATTCTGA | 0.0908
81 | GACGACGA | 0.0375
82 | AAGTATAT | 0.399
83 | AAGTTTAT | 0.358
84 | CGAGGTAC | -0.301
85 | GAATAAAA | 0.354
86 | CAACCCTG | -0.133
87 | CATTAATC | 0.341
